Measured values from PubChem BioAssay AID652104 (National Center for Advancing Translational Sciences (NCATS), 2013).
About 7,200 (1.8%) of roughly 410,000 compounds were called active. Inconclusive results (about 7%) are left out. The call rests on the fitted dose curve; in most records, active means well fitted activation curve with a large enough effect; inconclusive means small, poorly fitted or top-dose-only effect, or another doubt; inactive means no such curve, though single readings can be large or run the other way. The full list was thinned out, with actives kept by preference.

Assay: qHTS of TDP-43 Inhibitors; further: nearly all actives have a fitted effect of over 50% in size; on Growth rescue (activation): % of control where 0% means no effect
Conditions: TDP-43 expressing yeast growth rescue, BacTiter-Glo, 24 h; series mostly up to 46.1 µM
Outline: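 In this qHTS, compounds that restore growth of yeast expressing TDP-43 appear as activators. Cells (OD600=0.02, galactose medium, raffinose-pregrown) are incubated with compound 24 hr at 30 deg C and growth is quantified by BacTiter-Glo.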
Potency means the concentration at half of the fitted maximal effect.

Potency, inactive:
Cc1ccc2c(c1)N(C(=O)CCC(=O)NCc1ccccc1F)CC(C)O2 (centres undefined)
CCN(C(=O)CSc1nnc(C)n2c1cc1occc12)c1ccccc1
Cc1cccc(NC(=O)CSC(N)=O)c1C
CC(/C=C/c1ccco1)=N/NC(=O)C1COc2ccccc2O1 (centres undefined)
CCCn1c(C2CCCN2c2nc(-c3ccc(OC)cc3)cs2)nc2ccccc21 (centres undefined)
CC(C)Cc1ccc(-c2cc3nc(NCc4cccc(Cl)c4)ccn3n2)cc1
O=C(NCc1ccc(F)cc1)c1ccc(Cn2c(SCc3ccc(F)cc3)nc3cccnc32)cc1
CCC(C(=O)Nc1cccc(-c2nc3cccnc3s2)c1C)c1ccccc1 (centres undefined)
COc1ccc(-c2nnc(SCC(=O)Nc3ccc(C(C)C)cc3)nc2-c2ccc(OC)c(OC)c2)cc1OC
Cc1cccc(NS(=O)(=O)c2ccc([N+](=O)[O-])cc2)n1
CCc1ccccc1NC(=O)N1CCN(C(=O)c2nsc3ccccc23)CC1
CC(C)(C)NC(=O)NC(=O)COC(=O)Cc1c(F)cccc1Cl
Cc1nn(C(=O)c2c(F)cccc2F)c(C)c1S(=O)(=O)N1CCOCC1
CCS(=O)(=O)N1CCc2cc(C(=O)NCc3ccc(C)cc3)ccc21
CC1CCCN(c2nc3c(S(=O)(=O)c4ccc(C(C)C)cc4)nnn3c3ccsc23)C1 (centres undefined)
O=C(Cn1c(=O)n(Cc2ccccc2)c(=O)c2sc3ccccc3c21)Nc1ccccc1F
COc1ccc(C2=NN(C(=O)CSc3nnnn3C)C(c3ccco3)C2)cc1 (centres undefined)
CC1CCN(c2ccc(S(=O)(=O)Nc3cc(C(=O)O)cc(C(=O)O)c3)cc2[N+](=O)[O-])CC1
Cc1ccc(C(=O)Nc2ccc(OCc3cc(=O)n4c(C)csc4n3)cc2)cc1
CCOC(=O)c1ccc(-c2ccc(/C=C(\C#N)C(=O)Nc3ccc(C)cc3)o2)cc1
Cc1ccc2cccc(NC(=O)c3cccc4ccccc34)c2n1
CCOC(=O)c1c(S(=O)(=O)N2CCCC(C(=O)NCc3cccc(C)c3)C2)c(C)n(C)c1C (centres undefined)
CCN(CC)C(=O)CSc1nc2ccsc2c(=O)n1Cc1ccccc1Cl
O=C(/C=C/Nc1ccc(S(=O)(=O)Nc2cnc3ccccc3n2)cc1)c1cccnc1
CCOc1ccc(Nc2ncnc3scc(-c4ccc(OC)cc4)c23)cc1
Cc1nc(N)sc1-c1ccccc1
CN1C(=O)c2[nH]nc(-c3ccc(F)cc3)c2C1c1ccccn1 (centres undefined)
Cc1ccc(Cn2c(C)c3cnn(CC(=O)NCc4ccccc4)c(=O)c3c2C)cc1
O=C(Nc1ccc(C(=O)OCc2cc(=O)n3nc(C4CC4)sc3n2)cc1)c1ccc(F)cc1
CCC(=O)N1CCc2cc(S(=O)(=O)NC(C(=O)Nc3ccc(C(C)=O)cc3)C(C)C)ccc21 (centres undefined)
CCc1cccc(NC(=O)Cn2nc(CC)n3c(cc4cc(C)ccc43)c2=O)c1
O=C(NCc1ccc(Cl)cc1)C1CCN(S(=O)(=O)c2cccs2)CC1
Cc1ccc(CCNC(=O)C2CCN(c3nnc(-n4cccc4CNc4ccc(C)cc4)s3)CC2)cc1
COc1ccc(Nc2ncc(C(=O)N3CCN(c4ccccc4OC)CC3)c3ccccc23)cc1
CC1CCCN(Cc2c(O)ccc3c(=O)c(Oc4ccc(C(C)(C)C)cc4)c(C(F)(F)F)oc23)C1 (centres undefined)
Cc1cc(NC(=O)CC(C)C)cc(-c2nc3ncccc3o2)c1O
O=C(NCc1ccc2c(c1)CCN2C(=O)c1ccccc1)c1ccccc1
CC(C)CNC(=O)COC(=O)c1ccccc1OCC(=O)Nc1ccc(Br)cc1
COc1ccc([N+](=O)[O-])cc1NCC(=O)c1ccc(C)cc1
Cc1ccc(C)c(Cn2c(C)c(CNCc3ccc(F)cc3)c(C(=O)O)c2C)c1
CCOc1ccc(NC(=O)c2c(NC(=O)Cc3ccccc3)sc3c2CCCCC3)cc1
O=C(CSc1nccn1C1CCCC1)Nc1cc(C(F)(F)F)ccc1Cl
CCCC12CN3CC(CCC)(CN(C1)C3c1c[nH]c3ccc(OC)cc13)C2=O (centres undefined)
CCc1ccc(NC(=O)C2CCCN2S(=O)(=O)c2ccc3nc(-c4ccccc4)[nH]c3c2)cc1 (centres undefined)
O=[N+]([O-])c1cc(-c2nc(-c3ccccc3)no2)ccc1NCc1ccco1
Cc1ccc2nc(SCC(=O)Nc3cccc4ccccc34)nc(=O)n2c1
CCOC(=O)c1scc(-c2ccc(C)cc2)c1S(=O)(=O)Nc1cc(C)ccc1C
CCOc1ccc(N(CC)S(=O)(=O)N2CCCC(C(=O)NCc3ccc(Cl)cc3)C2)cc1 (centres undefined)
O=C(Nc1cc(C(F)(F)F)ccc1Cl)c1nc2ccccc2nc1N1CCCCC1
CCOC(=O)C1=C(CC)OC(N)=C(C#N)C1c1ccc(F)cc1F (centres undefined)
Cc1ccc(Nc2c(-c3ccc(C)s3)nc3ccccn23)cc1
O=C(COc1ccccc1)Nc1nonc1NC(=O)COc1ccccc1
Cc1cccc(NC(=O)N2CCN(C)c3ncccc32)c1C
CCn1cc(C(=O)NCc2ccc(C)cc2)c(=O)c2cc(S(=O)(=O)N3CCc4ccccc4C3)ccc21
COc1cc(CNCCSc2nnnn2C)ccc1OCc1c(F)cccc1Cl
CCc1noc(C)c1C(=O)N1CCN(S(=O)(=O)c2cccc(C(F)(F)F)c2)CC1
CCn1c2c(c(=O)n3ncc(C(=O)N4CCN(c5ccccc5)CC4)c13)CN(Cc1ccc(OC)cc1)CC2
CCc1cccc(CC)c1NC(=O)Cn1c(=O)c(-c2cc(C)ccc2NC(C)=O)nc2ccccc21
Cc1cccc(OCC(=O)N(Cc2ccc(C(C)C)cc2)Cc2ccco2)c1C
Cc1cc(C)cc(OCC(=O)Nc2c(C(=O)c3ccccc3)oc3ccccc23)c1
CCCCCNC(=O)C(c1ccc(OC)cc1)n1c(=O)c(-c2ccccc2)nc2ccccc21 (centres undefined)
O=C(Cc1ccccc1)NCC1OCCc2ccccc21 (centres undefined)
CCCN(CCC)CCNC(=O)Cn1cnc2sc(C)c(S(=O)(=O)N3CCC(C)CC3)c2c1=O
CCOc1ccc(Nc2nc3c(S(=O)(=O)c4cccc(Cl)c4)nnn3c3ccsc23)cc1
CCOc1ccc(N2CC(C)Cn3c2nc2c3c(=O)n(Cc3c(F)cccc3Cl)c(=O)n2C)cc1 (centres undefined)
CN(Cc1ccccc1)S(=O)(=O)c1ccc(F)c(C(=O)Nc2cccc(Cl)c2Cl)c1
COc1ccc(CN2CC(C(=O)NC3CCCCC3)CC2=O)cc1 (centres undefined)
COC(=O)c1cc2c(N)c(C(=O)c3ccc(Cl)cc3)sc2nc1C(OC)OC
Cc1ccc(Cn2c(=O)n(Cc3nc(-c4ccccc4)no3)c(=O)c3cc4c(cc32)OCO4)cc1
CC(NC(=S)Nc1ccccc1)C(c1cccs1)N1CCOCC1 (centres undefined)
COc1ccc(OCCCn2c(C3CC(=O)N(c4ccc(F)cc4)C3)nc3ccccc32)cc1 (centres undefined)
CC(=O)N1c2ccccc2CC1C(=O)N1CCN(c2ccc(F)cc2)CC1 (centres undefined)
NNC(=O)c1ccc(COCC(F)(F)C(F)F)cc1
CCc1ccc2oc(-c3ccc(C)c(NC(=O)/C=C/c4ccco4)c3)nc2c1
CCc1ccccc1NC(=O)c1cc(-c2ccc3c(c2)OCO3)on1
Nc1ncc(S(=O)(=O)Nc2ccc(OC(F)(F)F)cc2)cn1
COc1ccc(-c2noc(CSc3nnc(-c4ccccc4)n3-c3ccc(F)cc3)n2)c(OC)c1
CC(C)C[C@@H]1Cc2[nH][nH]c(=O)c2[C@H](CCc2ccccc2)O1

Potency, active:
C#Cc1cc(N2CCN(C(=O)c3ccoc3)CC2)n2nc(-c3cccc(Cl)c3)cc2n1 22.4 µM
O=C(Nc1cccc(NC(=O)c2ccco2)c1)c1cnccn1 12.6 µM
O=c1cc(Cn2nnc(-c3ccc(Cl)cc3)n2)nc2sccn12 11.2 µM
CNC(=O)c1csc(Cc2c(Cl)sc3ccc(Cl)cc23)n1 20 µM
Nc1c(-c2cccc(Cl)c2)cnn1-c1cccc([N+](=O)[O-])c1 10 µM
COc1ccc(CC(=O)N/N=C/c2cc([N+](=O)[O-])cc(Br)c2O)cc1 6.31 µM
CN(C(=O)c1cc2c(=O)n3ccccc3nc2s1)C1CCCCC1 14.1 µM
CC(C)(C)c1ccc(Oc2ccc(N)cc2)cc1 35.5 µM
CC(CNC(=O)c1nnc(Cc2cccc(F)c2)o1)c1ccccc1 (centres undefined) 15.8 µM
O=C(Oc1ccc(C(=S)N2CCOCC2)cc1)c1ccc(F)cc1 7.08 µM
COc1ccc2oc(C(=O)NCc3ccco3)c(C)c2c1 12.6 µM
CCCc1ccc(OCC(=O)NNC(=S)NC(=O)c2ccco2)cc1 3.98 µM
COc1cc(F)ccc1-c1cc(C(=O)NCC2CCCCC2)[nH]n1 25.1 µM
Cc1sc2ncnc(N3CCC(C(=O)Nc4ccc(F)cc4Cl)CC3)c2c1C 15.8 µM
Cc1cccc(-n2c(C)cc(/C=N/NC(N)=S)c2C)c1 35.5 µM
O=[N+]([O-])c1ccc(CN2CC(N3CCC(c4ccccc4)CC3)CS2(=O)=O)cc1 (centres undefined) 25.1 µM
O=C(c1cc(COc2cccc(C(F)(F)F)c2)on1)N1CCSCC1 22.4 µM
Cc1ccc(CNS(=O)(=O)c2ccc3c(c2)N(C)CCO3)cc1 15.8 µM

Growth rescue (activation), inactive:
COc1ccc(CN2CCCC(CNC(=O)c3ccc(F)cc3)C2)cc1OC (centres undefined) -11.7% [at 0.397 µM]
COc1cc(C(=O)N2CCC(c3ccncc3)CC2)cc(OC)c1OC -21.7% [at 9.22 µM]
S=c1[nH]nc(NCCc2ccccc2)s1 -8.25% [at 0.397 µM]
